# Data: PubChem BioAssay (Tox21)
# Inconclusive results are not listed. Values without a mark were called inactive. Activity calls are given as the source filed them. The call rests on the fitted dose curve.
# Molecular target: Thyrotropin receptor (Homo sapiens) (UniProt P16473)
# Experiment: qHTS assay to identify small molecule agonists of the thyroid stimulating hormone receptor (TSHR) signaling pathway (AID 1224843); further: nearly all actives have a fitted effect of over 45% in size
# Conditions: TSHR-HEK293 cells, cAMP HTRF, agonist mode, 30 min; series mostly up to 42.5 µM; activation: at the top concentration
# How it was run: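 Screening of the Tox21 10K collection used HEK293 cells engineered with TSHR at 800 cells per well. After a 30-min room-temperature compound exposure, HTRF cAMP reagents were added and fluorescence recorded 1 h later.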
# On the % scale 0 is the no-effect control and ±100 the full control effect; potency means the concentration at half of the fitted maximal effect.
# Chain of Thyrotropin receptor (Homo sapiens) (P16473 whole entry, looked up): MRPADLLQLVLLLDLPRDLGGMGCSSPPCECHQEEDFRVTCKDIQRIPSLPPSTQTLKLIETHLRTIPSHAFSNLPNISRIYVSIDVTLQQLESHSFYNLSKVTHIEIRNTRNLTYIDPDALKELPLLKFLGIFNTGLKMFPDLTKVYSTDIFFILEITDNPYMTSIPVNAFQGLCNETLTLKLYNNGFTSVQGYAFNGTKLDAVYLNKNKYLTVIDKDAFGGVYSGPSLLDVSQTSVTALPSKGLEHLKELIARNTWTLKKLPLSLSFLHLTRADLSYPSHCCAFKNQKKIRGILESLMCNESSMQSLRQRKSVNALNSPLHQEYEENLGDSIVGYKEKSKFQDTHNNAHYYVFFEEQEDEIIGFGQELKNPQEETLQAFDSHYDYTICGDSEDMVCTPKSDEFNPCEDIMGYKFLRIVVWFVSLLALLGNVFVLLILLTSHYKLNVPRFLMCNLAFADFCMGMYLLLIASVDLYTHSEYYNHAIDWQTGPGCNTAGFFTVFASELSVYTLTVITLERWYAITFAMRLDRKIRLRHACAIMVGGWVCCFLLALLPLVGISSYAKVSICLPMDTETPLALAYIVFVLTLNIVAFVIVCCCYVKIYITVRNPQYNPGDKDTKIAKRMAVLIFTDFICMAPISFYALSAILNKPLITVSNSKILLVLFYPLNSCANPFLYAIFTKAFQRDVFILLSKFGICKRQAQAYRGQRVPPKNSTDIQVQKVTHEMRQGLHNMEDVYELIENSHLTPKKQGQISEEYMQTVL
SMILES,activation,Potency
Cn1cc(S(C)=O)c(=O)c2ccc(F)cc21 (stereo not drawn),-0.358%,–
C=CCOCC(CC)(CO)COCC=C,-6.51% [at 92.4 µM],–
CC(=O)Nc1ccc(S(N)(=O)=O)cc1,1.23% [at 92.4 µM],–
C=C1CC[C@H]2C[C@@H]1C2(C)C,-17.1% [at 92.4 µM],–
CCCCCCCCS(=O)(=O)Cl,3.11% [at 92.4 µM],–
C=C[Si](OC(=C)C)(OC(=C)C)OC(=C)C,-4.89% [at 92.4 µM],–
O=C1NC(=O)[C@@]2(CCOc3ccc(F)cc32)N1,0.107%,–
CN1CCCC1,-11.8% [at 92.4 µM],–
O=c1cc(CO)occ1O,3.56%,–
CC(=O)CC(C)C,-9.78% [at 92.4 µM],–
CCN(CC)CCNC(=O)c1cc(S(C)(=O)=O)ccc1OC,-11.6%,–
N=C(N)c1ccccc1,-22.3% [at 92.4 µM],–
NC(=O)c1cn(Cc2c(F)cccc2F)nn1,-4.79%,–
O=C1CCCCCCCCCCCN1,–,inactive
COc1ccc(CCN(C)CCCC(C#N)(c2cc(OC)c(OC)c(OC)c2)C(C)C)cc1OC (stereo not drawn),–,2.11 µM (active)
Cc1cnc(NS(=O)(=O)c2ccc(N)cc2)nc1,0.527%,–
CC(=O)N(CC(O)CO)c1c(I)c(C(=O)NCCO)c(I)c(C(=O)NCC(O)CO)c1I (stereo not drawn),-2.22%,–
C/C=C(\C)C#N,-8.14% [at 92.4 µM],–
COC(=O)CCSCCC(=O)OC,-0.796% [at 92.4 µM],–
COc1ccccc1OCC(O)CN1CCN(CC(=O)Nc2c(C)cccc2C)CC1 (stereo not drawn),-4.68%,–
CN(C)CCCSc1ccccc1NC(=O)/C=C/c1ccccc1,-6.51%,–
N=C(N)c1ccc(OCCCOc2ccc(C(=N)N)cc2)cc1,-9.27%,–
CCC=O,0.464% [at 92.4 µM],–
Nc1ccccc1S(=O)(=O)O,-8.95% [at 92.4 µM],–
Nc1nc2c(ncn2COC(CO)CO)c(=O)[nH]1,-2.3%,–
CCN(CC)CCOCCOC(=O)C1(c2ccccc2)CCCC1,-7.57%,–
C[C@H]1C[C@@H](O)CC(C)(C)C1,2.12% [at 92.4 µM],–
CC/C=C\CCOC(C)=O,4.41% [at 92.4 µM],–
